Active and inactive are the calls of the source. Unless noted, the rule behind the calls is not given here.
How the values were obtained:
[1] = system: XIP peptide (Xip251-270) binding; assay: small-molecule binders of XIP peptide, primary screen, biochemical, small-molecule microarray, fluorescence 635/667 nm, 0.1 µg/mL protein (AID 1182); conditions: fluorescent protein binding, 635 nm, higher = more signal, called active from +8 up or from −8 down
XIP peptide (Xip251-270) = assay: small-molecule binders of XIP peptide, primary screen, biochemical, small-molecule microarray, fluorescence 635/667 nm, 0.5 µg/mL protein (AID 1183); conditions: small-molecule microarray binding, fluorescence 635 nm; higher = more signal
[2] = Plasmodium falciparum growth inhibition, primary screen, strain 3D7, DAPI fluorescence, 100 nL (AID 1184);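 note: parasites grown inside human red blood cells in medium with human serum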; conditions: P. falciparum 3D7 growth, 3 d, higher = more signal
[3] = molecular target: Homeobox protein Hox-A13 (Mus musculus) (UniProt Q62424); assay: inhibitors of HoxA13-DNA binding, primary screen, biochemical, fluorescence polarization, labeled oligonucleotide (AID 1185); conditions: 15 min, higher = more signal, called active from +8 up or from −8 down
Chain of Homeobox protein Hox-A13 (Mus musculus) (Q62424 whole entry, looked up): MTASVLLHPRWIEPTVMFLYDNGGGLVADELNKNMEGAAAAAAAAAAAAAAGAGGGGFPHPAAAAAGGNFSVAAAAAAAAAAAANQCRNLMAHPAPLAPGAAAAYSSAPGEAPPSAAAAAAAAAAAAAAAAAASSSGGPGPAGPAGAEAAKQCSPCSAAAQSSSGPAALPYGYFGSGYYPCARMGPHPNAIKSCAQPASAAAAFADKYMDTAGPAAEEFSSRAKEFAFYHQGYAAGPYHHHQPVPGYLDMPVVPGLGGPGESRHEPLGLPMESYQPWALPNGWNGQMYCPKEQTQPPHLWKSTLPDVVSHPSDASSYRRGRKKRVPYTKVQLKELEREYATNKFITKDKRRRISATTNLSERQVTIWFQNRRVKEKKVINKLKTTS

[4] = inhibitors of hydroxyurea-induced Chk1 phosphorylation, primary screen, imaging, HeLa, phospho-Chk1 antibody, percent positive cells (AID 1186); conditions: hydroxyurea-induced phospho-Chk1 immunofluorescence imaging, higher = more signal
[5] = inhibitors of hydroxyurea-induced Chk1 phosphorylation, primary screen, imaging, HeLa, phospho-Chk1 nuclear intensity (AID 1187); conditions: hydroxyurea-induced phospho-Chk1 immunofluorescence imaging, higher = more signal

Compound | composite z-score [1] | composite z-score (XIP peptide (Xip251-270)) | z-score [2] | z-score [3] | z-score [4] | z-score [5]
COCCOC(=O)N1C(=O)[C@@]2(c3ccccc31)[C@H](C(=O)N1CCCCCCC1)[C@H]1C(=O)O[C@H](c3ccccc3)[C@H](c3ccccc3)N1[C@@H]2c1ccc(O)cc1 | 3.54 (inactive) | 0.83 | -0.621 | 2.5 (inactive) | -0.391 (inactive) | -0.586 (inactive)
COCCOC(=O)N1C(=O)[C@@]2(c3cc(C#CCCO)ccc31)[C@H](C(=O)N1CCN(c3ncccn3)CC1)[C@H]1C(=O)O[C@H](c3ccccc3)[C@H](c3ccccc3)N1[C@@H]2c1ccc(O)cc1 | 1.43 (inactive) | 0.802 | -0.278 | -2.3 (inactive) | -0.416 (inactive) | -0.772 (inactive)
CCCC[C@@H](O)C1=C(COC)Cn2c(=O)n(-c3ccccc3)c(=O)n2[C@H]1CO | -0.698 (inactive) | -0.0217 | 0.519 | -0.879 (inactive) | -0.464 (inactive) | 0.126 (inactive)
COCCOC(=O)N1C(=O)[C@@]2(c3cc(C#CC4=CCCCC4)ccc31)[C@H](C(=O)N1CCc3cc(OC)c(OC)cc3C1)[C@H]1C(=O)O[C@H](c3ccccc3)[C@H](c3ccccc3)N1[C@@H]2c1ccc(O)cc1 | 1.49 (inactive) | 0.795 | -1.8 | 0.129 (inactive) | -0.0825 (inactive) | 0.246 (inactive)
CN(C)CCCC[C@@H]1NC(=O)[C@H]2C[C@@H](C(=O)NCc3ccc(F)cc3)[C@@H](c3ccc(O)cc3)N2C1=O | 2.07 (inactive) | 0.934 | -0.057 | -1.36 (inactive) | 0.806 (inactive) | 1.32 (inactive)
CC(C)C(=C=CC[C@@H](O)c1cccc(OCCO)c1)CCO | 0.202 (inactive) | 0.42 | -0.115 | -1.53 (inactive) | -0.19 (inactive) | 0.247 (inactive)
COCC1=C([C@H](O)CCc2ccccc2)[C@H](CO)n2c(=O)n(-c3ccccc3)c(=O)n2C1 | 0.625 (inactive) | -0.0859 | 0.0736 | -3.09 (inactive) | -0.48 (inactive) | 1.51 (inactive)
CCCCC(O)C1C=CC2C(=O)NC(=O)C2N1Nc1ccccn1 (stereo unspecified) | -0.634 (inactive) | 0.146 | 0.993 | -1.21 (inactive) | 0.846 (inactive) | 0.318 (inactive)
CCCCN1CC=CC23O[C@@H]4/C=C\CCC(C)OC(=O)C4[C@H]2C(=O)N(C(C)CO)[C@@H]3C1=O (stereo partly specified) | 1.02 (inactive) | -0.369 | 0.105 | -5.78 (inactive) | 0.479 (inactive) | 0.632 (inactive)
CC(C)(C)N1CC=CC23O[C@@H]4/C=C\CCCOC(=O)C4[C@H]2C(=O)N(CCCCCCO)[C@@H]3C1=O (stereo partly specified) | 0.956 (inactive) | 0.346 | -0.136 | -4.63 (inactive) | 0.114 (inactive) | 1.32 (inactive)
CCCCCN1CC=CC23O[C@@H]4C=CCOC(=O)[C@@H]4[C@H]2C(=O)N(CCCCCO)[C@@H]3C1=O (stereo partly specified) | 0.213 (inactive) | -0.228 | -0.423 | -3.88 (inactive) | -0.845 (inactive) | -0.498 (inactive)
CC#CCO[Si](C#CCCCCCC)(C(C)C)C(C)C | -0.0884 (inactive) | 0.938 | -1.23 | -2 (inactive) | -0.156 (inactive) | 0.0743 (inactive)
COCCOC(=O)N1C(=O)[C@@]2(c3cc(C#CCC(C(=O)OC)C(=O)OC)ccc31)[C@H](C(=O)N1CCCCCCC1)[C@H]1C(=O)O[C@H](c3ccccc3)[C@H](c3ccccc3)N1[C@@H]2c1ccccc1OCCO | 2.48 (inactive) | 0.483 | -2.4 | 4.77 (inactive) | 0.122 (inactive) | 0.0392 (inactive)
COC(=O)[C@@]1(CCC(=O)OC(C)(C)C)N=C(c2ccc(OCCCO)cc2)O[C@H]1c1ccccc1CN=[N+]=[N-] | 1.63 (inactive) | 0.512 | -2.27 | -1.11 (inactive) | -0.25 (inactive) | 0.0025 (inactive)
[N-]=[N+]=NCc1ccccc1C[C@@]1(C(=O)O)N=C(c2ccc(OCCCO)cc2)O[C@@H]1c1ccccc1CN=[N+]=[N-] | 0.673 (inactive) | 0.512 | 0.107 | -5.11 (inactive) | -0.199 (inactive) | -0.026 (inactive)
CC1(C)OC[C@@]23C=C(Br)[C@@H](C[C@H]12)[C@@]1(CO1)C3=O | -0.319 (inactive) | 0.0841 | 1.96 | 0.26 (inactive) | -0.54 (inactive) | -0.682 (inactive)
C=C(COC)/C(=C/C[C@H](OC(=O)c1ccncc1)c1ccc(OCCO)cc1)c1cc(C(=O)OC)ccc1OC | -0.202 (inactive) | 0.667 | -3.05 | -4.65 (inactive) | 0.203 (inactive) | 0.159 (inactive)
O=C1O[C@H](c2ccccc2)[C@H](c2ccccc2)N2[C@H]1[C@@H](C(=O)NC[C@H](O)c1ccccc1)[C@]1(C(=O)Nc3ccc(C#CCCO)cc31)[C@H]2c1ccccc1OCCO | 0.419 (inactive) | 0.693 | -1.4 | -4 (inactive) | 0.125 (inactive) | 0.46 (inactive)
CCCCCCc1nc(-c2ccc(OC)nc2)cc2c1[Si](C(C)C)(C(C)C)OC2 | -0.0275 (inactive) | -0.019 | -1.99 | -3.55 (inactive) | -0.0362 (inactive) | 0.237 (inactive)
COC(=O)C(CC#Cc1ccc2c(c1)[C@]1(C(=O)N2)[C@H](c2ccc(O)cc2)N2[C@H](c3ccccc3)[C@H](c3ccccc3)OC(=O)[C@H]2[C@@H]1C(=O)N1CCc2cc(OC)c(OC)cc2C1)C(=O)OC | 1.78 (inactive) | 0.779 | -2.02 | -2.32 (inactive) | 0.323 (inactive) | 0.0329 (inactive)
CC(C)[C@@H](C(=O)O)n1cc(-c2ccccc2)nn1 | 0.767 (inactive) | 0.237 | 0.273 | -0.769 (inactive) | 0.391 (inactive) | 0.0268 (inactive)
